miR-21 reporter: qHTS Assay for Modulators of miRNAs and/orActivators of miR-21 | HeLa miR-21 FLuc reporter, luciferase, 48 h | Potency, µM (series often up to 38.3 µM), for inactives: at the top dose activity change, positive = activation, actives largely listed as activators | 340,000 tested, under 10 active | AID 2288, 2010;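 note: % of control where 0% means no effect; miR-21 action dims this reporter so a rising signal means less miR-21 action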
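Using DMEM plus 10% FBS, HeLa miR-21-FLuc cells are incubated with test compounds (final up to about 40uM) for 48 hours; firefly luciferase signal is then imaged following reagent-mediated lysis.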
Anesthetic bind: qHTS Assay for Identification of Novel General Anesthetics. AID 485281, 2010. apoferritin/1-aminoanthracene competitive binding, fluorescence. Ferritin light chain (Equus caballus), P02791. Potency, µM (series often up to 77.5 µM), inactives show at the highest dose activity change, negative = displacement, actives largely listed as inhibitors. 350,000 tested, 0.074% active; note: potency is the fitted concentration of half-maximal effect; % is set by controls: 0 for no effect and ±100 for the full control effect; nearly all actives have a fitted effect of over 20% in size
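Steps: apoferritin (10 uM) was premixed with half-saturated 1-AMA in PBS, compounds were pin-transferred, plates stood 10 min at room temperature, fluorescence was read at 380/535 nm, and curves were fitted with a Hill equation.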
TrxR1 inh: qHTS Assay for Inhibitors of Mammalian Selenoprotein Thioredoxin Reductase 1 (TrxR1): qHTS; recombinant rTrxR1, NADPH fluorescence consumption, selenite substrate; Potency, µM (highest dose often 114 µM), without a hit: top-dose activity change, negative = inhibition, hits mostly inhibitors; AID 588453, 2011; Thioredoxin reductase 1, cytoplasmic (Rattus norvegicus), O89049; 390,000 tested, 1% active; note: potency is the fitted concentration of half-maximal effect; % is set by controls: 0 for no effect and ±100 for the full control effect; nearly all actives have a fitted effect of over 65% in size
Target sequence (O89049 whole entry, looked up): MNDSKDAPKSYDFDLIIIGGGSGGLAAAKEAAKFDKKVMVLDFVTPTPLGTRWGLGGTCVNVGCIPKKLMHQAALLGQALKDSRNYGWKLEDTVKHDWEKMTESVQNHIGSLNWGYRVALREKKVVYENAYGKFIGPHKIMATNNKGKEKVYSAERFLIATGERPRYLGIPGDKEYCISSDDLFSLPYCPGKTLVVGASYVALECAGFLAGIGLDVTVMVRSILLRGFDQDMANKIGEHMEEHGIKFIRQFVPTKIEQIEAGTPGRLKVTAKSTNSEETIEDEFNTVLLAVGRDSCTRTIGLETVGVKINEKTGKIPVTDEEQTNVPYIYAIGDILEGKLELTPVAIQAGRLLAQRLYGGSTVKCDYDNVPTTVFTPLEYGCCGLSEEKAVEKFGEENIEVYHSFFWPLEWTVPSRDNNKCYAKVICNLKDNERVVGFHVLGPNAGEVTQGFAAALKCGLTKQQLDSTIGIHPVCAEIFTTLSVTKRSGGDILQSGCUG
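Rat TrxR1 (90 nM in the dispensed reagent) was pre-reduced with 400 uM NADPH for 5 min at room temperature, then incubated with compound for 15 min. After 400 uM selenite was added, NADPH fluorescence (Ex 340/Em 450 nm) was followed for 8 min.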
ClpP mod: qHTS Assay for Activators of ClpP; ATP-dependent Clp protease proteolytic subunit (Bacillus subtilis (strain 168)), P80244; purified B. subtilis ClpP, FRET peptide cleavage, 20 min; Potency, µM (doses to about 57.5 µM), inactives show top-dose activity change, negative = active; 340,000 tested, 1.9% active; AID 651965, 2013; active = well fitted falling curve with a large enough effect; inconclusive = small, poorly fitted or top-dose-only effect; inactive = no such curve, though single readings can be large or run the other way; note: potency is the fitted concentration of half-maximal effect; the source files actives as falling curves though it sought activators and does not explain the sign; nearly all actives have a fitted effect of over 65% in size
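ClpP 10 microg/mL final, pH 8 Tris/KCl buffer with BSA, glycerol, Tween-20; compound pinned in; FRET-FV substrate; RT 20 min; Ex320/Em430; ΔFRET vs ADEP 5.8 microM, DMSO, no enzyme.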
TrxR1 substrate: qHTS Assay for Substrates of Mammalian Selenoprotein Thioredoxin Reductase 1 (TrxR1): qHTS | purified TrxR1 substrate turnover, NADPH consumption readout | Potency, µM (highest dose often 114 µM), for the others: top-dose activity change, negative = substrate turnover | 390,000 tested, 0.01% active | AID 588456, 2011; note: potency is the fitted concentration of half-maximal effect; % is set by controls: 0 for no effect and ±100 for the full control effect; nearly all actives have a fitted effect of over 50% in size
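Rat TrxR1, dispensed at 90 nM, was prereduced with 400 uM NADPH (final) for 5 min at ~22 deg C, then incubated with compound 15 min before 400 uM selenite. A first-read NADPH fluorescence drop versus no-compound background flagged substrates.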
Starred values were filed as active, the others as inactive; ? = inconclusive; / = not tested or not shown; ! = a repeat was not active; [ ] = remark or other dose. Most compounds without a hit are left out; they make up all but 2.5% or so of the library. Unless noted, calls come from the whole dose curve; as a rule, active = well fitted curve in the direction sought with a large enough effect; inconclusive = small, poorly fitted or top-dose-only effect, or another doubt; inactive = no such curve, though single readings can be large; an effect the other way counts as inactive or inconclusive.

SMILES | miR-21 reporter | Anesthetic bind | TrxR1 inh | ClpP mod | TrxR1 substrate
CC(C)[C@H]1COCCS(=O)(=O)N1Cc1cccc([N+](=O)[O-])c1 | / | / | 9% | 1% | 4%
CCn1nc(-c2ccc(C)cc2)nc2c(=O)n(C)c(=O)nc1-2 | / | / | ? | -3% | 50µM*
NS(=O)(=O)c1cccc(NC(=S)NC(=O)C23CC4CC(CC(C4)C2)C3)c1 | -50% | ? | 40µM* | -1% | -10%
O=C(Nc1ccc2nc(SCC(=O)N3CCc4ccccc43)sc2c1)c1ccccc1 | 5% | 46% | 45% | 8.9µM* | 14%
Cc1ccc(Cn2c(=O)c3cccnc3n(CC(=O)Nc3cccc(C(F)(F)F)c3)c2=O)cc1 | 26% | 4% | 50% | 32µM*! | 21%
CC(=O)N1c2ccc(S(=O)(=O)NCC3CCC(C(=O)Nc4cccc(F)c4)CC3)cc2CC1C (stereo not drawn) | ? | -7% | -3% | 0% | -9%
Cc1cc(C)c(C)c(S(=O)(=O)N2CCC(C(=O)NNC(=O)c3ccccc3O)CC2)c1C | / | / | 22% | 28µM* | 11%
CC(=O)Nc1ccc(S(=O)(=O)c2c(N)n(CCN3CCOCC3)c3nc4ccccc4nc23)cc1 | 0% | 1% | 5% | 32µM* | 64%[57.1 µM]
COCCn1c(-c2ccc(Cl)cc2Cl)nc2c(c(=O)c3ccccc3n2C)c1=O | -7% | 2% | 9% | 14µM* | -4%
CC1(C)C(=O)N(CC(=O)Nc2cccc(F)c2)c2ccc(S(=O)(=O)N3CCCCC3)cc21 | 7% | 5% | 14%[57.1 µM] | 1% | -2%[57.1 µM]
COc1ccc2nc(-c3ccccc3)nc(C3CCCCC3)c2c1 | / | / | 14% | ? | 4%
C=CCSc1nc(C)cc(/C=C\c2ccccc2)c1C#N | -2% | -18% | -1%[57.1 µM] | 28µM* | 2%[57.1 µM]
COc1cccc(NC(=O)c2oc3ccccc3c2NC(=O)c2ccc(OC(C)C)cc2)c1 | -34% | 83% | 48% | 4% | 24%
CCc1ccccc1N(C)C(=O)Cn1cnc2sc(C)c(S(=O)(=O)N3CCN(c4ncccn4)CC3)c2c1=O | -4% | -2% | 14% | -6% | 4%
CN1C(=O)C2(N=c3ccccc3=N2)c2ccccc21 | -11% | -8% | 5% | 13µM* | 17%
C=CCN(C(C(=O)OC)C(C)C)S(=O)(=O)C=C (stereo not drawn) | / | -1% | -1% | / | 1%
CC(C)(C)NC(=O)/C(=C/c1ccco1)c1ccccc1 | -5% | -17% | -29%[57.1 µM] | 0% | 5%[57.1 µM]
CCCCOc1c(Br)cc(/C=C2\N=C(C)OC2=O)cc1OCC | -1% | -18% | 40µM* | -5% | 1%
CCOC(=O)c1cccc(NC(=O)CCS(=O)(=O)c2cccs2)c1 | -12% | -11% | 22µM* | -4% | -4%
CN(CC(=O)Nc1ccccc1C(F)(F)F)Cc1c(O)ccc2ccccc12 | 1% | -13% | ? | / | 7%[57.1 µM]
CCOC(=O)c1c(NC(=O)c2nn(CC)cc2Br)sc2c1CCCCC2 | -7% | 1% | 46% | 28µM* | 52%
CO/S(=N\S(=O)(=O)c1ccc(Cl)cc1)c1ccc([N+](=O)[O-])cc1 (stereo not drawn) | / | / | -2%[57.1 µM] | / | 1%[57.1 µM]
CCOC(=O)N1CCN(S(=O)(=O)c2ccc(C(=O)Nc3ccc4c(c3)C(=O)NC4=O)cc2)CC1 | -3% | -3% | 21% | 20µM* | 63%
COC(=O)c1ccc(COc2ccc3c(C)c(C)c(=O)oc3c2C)o1 | -12% | -7% | 12%[57.1 µM] | -13% | 23%[57.1 µM]
CC1CCCN(C(=O)COc2ccc(Nc3ccccc3)cc2)C1 (stereo not drawn) | -10% | 18µM* | 17%[57.1 µM] | / | -18%[57.1 µM]
COc1ccccc1C(=O)Nc1c(C(=O)c2ccccc2)oc2ccccc12 | -19% | 0% | 31% | -1% | 23%
CCOC(=O)c1c(NC(=O)c2ccccc2C)sc2c1CCCC2 | -5% | -16% | 12% | 32µM* | 24%

Screening data from PubChem.
